Assay [1] in a line: Quantitative High-Throughput drug screen in 47 multiple myeloma cell lines against the NCATS MIPE library collection: KMS28PE_JCRB cell viability assay (AID 1918983). Note: nearly all actives have a fitted effect of over 35% in size. The gist of the method:
(§1)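 500 cells/well; MIPE 4.0 drugs pin-transferred; 48 h, 37C, 5% CO2. CellTiter-Glo, 5 min RT, luminescence. Controls: DMSO 100%, media 0%.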

A short description of assay [2]: Quantitative High-Throughput drug screen in 47 multiple myeloma cell lines against the NCATS MIPE library collection: KMS34_JCRB cell viability assay (AID 1918985). Note: nearly all actives have a fitted effect of over 40% in size. The gist of the method:
as §1

The nature of assay [3]: Quantitative High-Throughput drug screen in 47 multiple myeloma cell lines against the NCATS MIPE library collection: U266_ATCC cell viability assay (AID 1919864). Note: nearly all actives have a fitted effect of over 35% in size. In a few lines: as §1
Assay [4] in a line: Quantitative High-Throughput drug screen in 47 multiple myeloma cell lines against the NCATS MIPE library collection: VP6_DJ cell viability assay (AID 1919867). Note: nearly all actives have a fitted effect of over 40% in size. The gist of the method:
as §1

Assay [5] in a line: Quantitative High-Throughput drug screen in 47 multiple myeloma cell lines against the NCATS MIPE library collection: PCM6_Riken cell viability assay (AID 1919870). Note: nearly all actives have a fitted effect of over 30% in size. In a few lines: as §1
The nature of assay [6]: Quantitative High-Throughput drug screen in 47 multiple myeloma cell lines against the NCATS MIPE library collection: RPMI8226_ATCC cell viability assay (AID 1919871). Note: nearly all actives have a fitted effect of over 30% in size. In a few lines:
as §1

Assay [7] is described as follows: Quantitative High-Throughput drug screen in 47 multiple myeloma cell lines against the NCATS MIPE library collection: KMS11_JCRBsus cell viability assay (AID 1919873). Note: nearly all actives have a fitted effect of over 50% in size. In a few lines: as §1
Assay [8] is described as follows: Quantitative High-Throughput drug screen in 47 multiple myeloma cell lines against the NCATS MIPE library collection: KMS28BM_JCRB cell viability assay (AID 1919874). Note: nearly all actives have a fitted effect of over 35% in size. In a few lines: as §1
Assay [9] is described as follows: Quantitative High-Throughput drug screen in 47 multiple myeloma cell lines against the NCATS MIPE library collection: OPM1_PLB cell viability assay (AID 1918989). Note: nearly all actives have a fitted effect of over 40% in size. In a few lines: as §1
Assay [10] is described as follows: Quantitative High-Throughput drug screen in 47 multiple myeloma cell lines against the NCATS MIPE library collection: OCIMY5_PLB cell viability assay (AID 1918988). Note: nearly all actives have a fitted effect of over 65% in size. The gist of the method: as §1
Assay [11] can be described thus: Quantitative High-Throughput drug screen in 47 multiple myeloma cell lines against the NCATS MIPE library collection: XG6_PLB cell viability assay (AID 1919865). Note: nearly all actives have a fitted effect of over 40% in size. The gist of the method: as §1
Assay [12] can be described thus: Quantitative High-Throughput drug screen in 47 multiple myeloma cell lines against the NCATS MIPE library collection: XG1_PLB cell viability assay (AID 1919866). Note: nearly all actives have a fitted effect of over 35% in size. In a few lines:
as §1

The nature of assay [13]: Quantitative High-Throughput drug screen in 47 multiple myeloma cell lines against the NCATS MIPE library collection: PE2_PLB cell viability assay (AID 1919869). Note: nearly all actives have a fitted effect of over 35% in size. The gist of the method: as §1
Assay [14] in a line: Quantitative High-Throughput drug screen in 47 multiple myeloma cell lines against the NCATS MIPE library collection: OPM2_DSMZ cell viability assay (AID 1919872). Note: nearly all actives have a fitted effect of over 30% in size. In a few lines: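 Primary qHTS used for cherry-picking: cells at 500/well, library compounds for 48 h (37C, 5% CO2), luminescent ATP assay.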
The nature of assay [15]: Quantitative High-Throughput drug screen in 47 multiple myeloma cell lines against the NCATS MIPE library collection: OCIMY7_PLB cell viability assay (AID 1918987). Note: nearly all actives have a fitted effect of over 65% in size. In a few lines:
as §1

Assay [16] is described as follows: Quantitative High-Throughput drug screen in 47 multiple myeloma cell lines against the NCATS MIPE library collection: SKMM1_PLB cell viability assay (AID 1919863). For viability: series mostly up to about 46 µM. Note: nearly all actives have a fitted effect of over 35% in size. Conditions: SKMM1 myeloma viability, CellTiter-Glo ATP, 48 h; viability: hits give low values. In a few lines:
as §1
A general note: ATP-based viability assays read luminescence as a measure of living cells.

Assay [17] is described as follows: Quantitative High-Throughput drug screen in 47 multiple myeloma cell lines against the NCATS MIPE library collection: UTMC2_PLB cell viability assay (AID 1919868). Note: nearly all actives have a fitted effect of over 55% in size. In a few lines:
as §1

The target in assay [18] is Cytochrome P450 2D6 (Homo sapiens) (UniProt P10635). Nature of the assay: qHTS for inhibitors of CYP2D6 against the NCATS DSHEA and TCM libraries (AID 1919972). The gist of the method:
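qHTS, concentration–response format with most substances from 19.5 nM. CYP2D6 + pro-luciferin substrate, 15 min with compound, then 1x NADPH regen, 30–45 min RT dark. Glo detection 30 min, luminescence. Quinidine control.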
For orientation: In qHTS, concentration-response curves come from the screen itself.

Records with an inconclusive call do not appear. Values without a mark were called inactive. Active and inactive are the calls of the source. Calls come from the whole dose curve; as a rule, active = well fitted curve in the direction sought with a large enough effect; inconclusive = small, poorly fitted or top-dose-only effect, or another doubt; inactive = no such curve, though single readings can be large; an effect the other way counts as inactive or inconclusive.
Potency is the fitted concentration of half-maximal effect.

Sequence of Cytochrome P450 2D6 (Homo sapiens) (P10635 whole entry, looked up): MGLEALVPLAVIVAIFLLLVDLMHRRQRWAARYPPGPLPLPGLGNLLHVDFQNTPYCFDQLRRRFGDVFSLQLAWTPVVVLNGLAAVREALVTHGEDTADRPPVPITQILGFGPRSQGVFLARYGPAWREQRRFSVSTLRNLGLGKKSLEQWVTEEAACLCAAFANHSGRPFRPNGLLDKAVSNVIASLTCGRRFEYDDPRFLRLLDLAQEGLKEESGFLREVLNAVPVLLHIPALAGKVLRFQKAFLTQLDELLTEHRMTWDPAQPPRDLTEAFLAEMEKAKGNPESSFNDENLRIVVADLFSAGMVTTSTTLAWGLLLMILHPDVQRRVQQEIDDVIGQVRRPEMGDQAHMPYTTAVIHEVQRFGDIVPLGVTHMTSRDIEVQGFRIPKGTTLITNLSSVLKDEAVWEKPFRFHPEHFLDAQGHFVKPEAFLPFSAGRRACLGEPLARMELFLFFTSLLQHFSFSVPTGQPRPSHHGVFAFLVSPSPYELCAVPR

Turning to `CCCCS(=N)(=O)CCC(N)C(=O)O` (centres undefined), the Potency result in [1], in assay [2], in [3], in assay [6], in [7] and in assay [8] was “inactive” each time. In addition, the Potency in assay [4] was 7.43 µM (active); in [5], 18.7 µM (active).
As for `CC(=O)[C@H]1CC[C@H]2[C@@H]3CCC4=CC(=O)CC[C@]4(C)[C@H]3CC[C@]12C`, the Potency result in [1] and in [2] was “inactive” in each case. Besides, the figures for the Potency in [9], in [4] and in assay [7] were 8.33 µM (active), 7.43 µM (active) and 18.7 µM (active), respectively.
Turning to `CCOC(=O)[C@H](CCc1ccccc1)N[C@H]1CCc2ccccc2N(CC(=O)O)C1=O`, the Potency in [1] is 20.9 µM (active); in [10], 23.5 µM (active); in [9], 16.6 µM (active); in assay [3] it was 18.7 µM (active); in assay [11], 14.8 µM (active); in assay [12], 18.7 µM (active). Also, the Potency in assay [4] is 18.7 µM (active); in assay [5], 20.9 µM (active); in assay [6], 18.7 µM (active); in assay [7], 8.33 µM (active); in assay [8], 18.7 µM (active).
On to `COc1cc2c(Nc3ccc(Br)cc3F)ncnc2cc1OCC1CCN(C)CC1`, for which the Potency in [1] is 16.6 µM (active); in assay [10], 18.7 µM (active); in assay [9], 6.62 µM (active); in assay [3] it was 20.9 µM (active); in assay [11], 7.43 µM (active); in assay [12], 7.43 µM (active). Besides, in [6], the Potency is 23.5 µM (active).
Regarding `N[C@@H](C(=O)N[C@@H]1C(=O)N2C(C(=O)O)=C(Cl)CS[C@H]12)c1ccccc1`, the Potency result in assay [1], in assay [2], in assay [9], in assay [11], in [13] and in assay [5] was “inactive” each time. The Potency entry in [6] and in assay [14] was “inactive” in each case.
As for `CCN(CC)CC#CCOC(=O)C(O)(c1ccccc1)C1CCCCC1` (centres undefined), the Potency result in assay [1], in assay [2], in [11], in [12] and in assay [14] was “inactive” throughout.
As usually defined, the viability is a read-out of living cells in per cent, often relative to untreated cells. With `CNC1CCCN(c2c(F)cc3c(=O)c(C(=O)O)cn(C4CC4)c3c2OC)C1` (centres undefined), the Potency result in assay [1], in [11], in assay [12], in assay [13], in assay [5] and in assay [6] was “inactive” in each case. Moreover, the Potency in assay [15] is 1.32 µM (active); in assay [9], 5.9 µM (active); in assay [7], 9.35 µM (active). Further, in [16], the viability is 118%.
In the case of `CCCCCCNC(=O)n1cc(F)c(=O)[nH]c1=O`, the Potency entry in [1], in assay [9], in assay [5] and in [14] was “inactive” in each case. Further, the figures for the Potency in assay [2] and in [4] were 8.33 µM (active) and 5.26 µM (active), respectively.
Consider `COC(c1ccccc1)(c1ccccc1)[C@H](Oc1nc(C)cc(C)n1)C(=O)O`, for which the Potency result in [1], in assay [2], in assay [9], in [3], in assay [11] and in assay [12] was “inactive” each time. Further, the Potency result in assay [5], in assay [6], in assay [14] and in assay [7] was “inactive” each time.
Turning to `CC(C)(C)C(=O)OCOP(=O)(COCCn1cnc2c(N)ncnc21)OCOC(=O)C(C)(C)C`, the Potency in assay [1] is 4.18 µM (active); in assay [10], 1.87 µM (active); in assay [9], 6.62 µM (active); in assay [16], 20.9 µM (active); in [3] it was 0.332 µM (active); in assay [11], 0.469 µM (active). Besides, the Potency in [4] is 1.05 µM (active); in assay [13], 0.187 µM (active); in assay [6], 18.7 µM (active); in assay [14] it was 23.5 µM (active); in assay [7], 23.5 µM (active); in assay [8] it was 11.8 µM (active).
For the compound `OC(Cn1cncn1)(Cn1cncn1)c1ccc(F)cc1F`, the Potency entry in assay [1], in [10], in assay [9], in assay [3], in assay [11] and in assay [4] was “inactive” throughout. Moreover, the Potency result in assay [13], in assay [5], in assay [7] and in assay [8] was “inactive” throughout. For the same compound, the Potency in [6] was 5.26 µM (active).
Regarding `CNCC[C@H](Oc1cccc2ccccc12)c1cccs1`, the Potency in assay [1] was 18.7 µM (active); in assay [15], 0.59 µM (active); in assay [10] it was 2.35 µM (active); in assay [9], 8.33 µM (active); in assay [3], 2.35 µM (active); in assay [11] it was 0.59 µM (active). The Potency in assay [12] was 0.833 µM (active); in assay [4] it was 3.72 µM (active); in [17], 2.64 µM (active); in [13], 4.18 µM (active); in assay [5], 3.72 µM (active); in [6], 23.5 µM (active). The Potency in [7] and in assay [8] was 26.4 µM (active) in each case.
For the compound `Cc1noc(NS(=O)(=O)c2ccc(N)cc2)c1C`, the Potency entry in [1], in [10], in assay [9], in [11], in [12] and in assay [5] was “inactive” each time. Further, the Potency result in assay [6], in [14] and in [7] was “inactive” throughout.
Take `NC(=O)c1ccc2[nH]ccc2c1`: the Potency entry in [1], in [2], in assay [3], in [11], in [4] and in [13] was “inactive” in each case. Moreover, the Potency result in assay [6], in assay [14] and in [7] was “inactive” in each case.
For `Cc1ccnc2c1NC(=O)c1cccnc1N2C1CC1`, the Potency entry in assay [1], in assay [10], in assay [9], in assay [6], in assay [7] and in assay [8] was “inactive” in each case. The Potency in assay [3] is 16.6 µM (active); in assay [11], 23.5 µM (active); in [4], 26.4 µM (active); in [13] it was 26.4 µM (active); in assay [5], 26.4 µM (active).
In the case of `COc1ccc2cc3[n+](cc2c1OC)CCc1cc2c(cc1-3)OCO2`, the Potency was 16.6 µM (active) in assay [1]; 14.8 µM (active) in assay [10]; 18.7 µM (active) in assay [9]; 14.8 µM (active) in assay [16]; 9.35 µM (active) in assay [3]; 16.6 µM (active) in [11]. In addition, the Potency in [12] was 16.6 µM (active); in [4], 7.43 µM (active); in [17], 3.32 µM (active); in [5] it was 11.8 µM (active); in assay [7] it was 3.32 µM (active); in assay [18], 2.24 µM (active).
As to `O=C(N[C@H](CO)[C@H](O)c1ccc([N+](=O)[O-])cc1)C(Cl)Cl`, the Potency result in assay [1], in assay [2], in assay [9], in [11], in assay [12] and in [7] was “inactive” in each case. For the same compound, in [8], the Potency entry was “inactive”.
As for `CC1=NN(c2ccccc2)C(=O)C1`, the Potency result in assay [1], in [15], in assay [9], in assay [13], in [5] and in [6] was “inactive” each time. In addition, in assay [7], the Potency result was “inactive”. The Potency in [11] is 7.43 µM (active).
With `CCn1cc(C(=O)O)c(=O)c2cc(F)c(N3CCNCC3)cc21`, the Potency in assay [1] was 2.96 µM (active). The Potency result in [10], in assay [9], in assay [11], in assay [12], in [4] and in assay [5] was “inactive” throughout. Moreover, the Potency result in assay [6], in [14], in [7] and in assay [8] was “inactive” in each case.

The record behind these values is PubChem BioAssay (NCATS).
